Potency and affinity values are given separately. The source made the active and inactive calls.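 The calls were made as follows, unless noted: active = a dose-response fit showing signal loss, with half-maximal concentration no higher than twice the top tested dose; inconclusive = flat fit between 30% and 70% signal loss, or poor fit; inactive = the rest.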
Experiments:
[1] = C. neoformans lysis by adenylate kinase leakage – AK release luminescence, cherry-picks, dose response (AID 687000;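 active = fitted dose curve reaches 40% lysis signal rise at or below the highest valid concentration tested for that sample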;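 also: luminescent detection of adenylate kinase leaking from lysed yeast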)
[2] = viability loss in HepG2 hepatoma cells – cell-based, cherry-picks, set 2, cytotoxicity control, dose response (AID 687002)
[3] = viability loss in HeLa cells – cell-based, ATP luminescence, cherry-pick samples, cytotoxicity control, dose response (AID 687004;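 active = a fitted half-maximal concentration no higher than twice the top valid tested dose, with signal falling as cells die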)
[4] = toxicity toward HepG2 liver cells – cell-based, plate reader, cherry-pick, antagonist series, cytotoxicity control, dose response (AID 743416; call rule not given here)

Structure (SMILES) | outcome [1] | outcome [2] | outcome [3] | outcome [4]
C[C@@H]1CN([C@H](C)CO)C(=O)c2cc(NS(=O)(=O)c3cn(C)cn3)ccc2O[C@@H](C)CCCCO[C@H]1CN(C)C | inactive | inactive | inactive | –
CCOC(=O)NCc1ccc2[nH]c(C)cc2c1 | inactive | inactive | inactive | –
O=C(C[C@H]1CC[C@H]2[C@@H](COC[C@H](O)CN2Cc2cc(F)cc(F)c2)O1)Nc1nccs1 | inactive | inactive | inactive | –
Cc1ccccc1NC(=O)C1CCC(=O)N1 (stereo not given) | inactive | inactive | inactive | –
CC(=O)N[C@H]1CC[C@H](CCNC(=O)C2CCC2)O[C@@H]1CO | inactive | inactive | inactive | –
COC(=O)C1=C(C)N(Cc2ccccc2)C(=S)N[C@H]1c1cccc(F)c1 | – | inactive | – | –
CC(C)CC#Cc1cnc2c(c1)C(=O)N([C@@H](C)CO)C[C@@H](C)[C@@H](CN(C)C(=O)c1cccc(F)c1)O2 | inactive | inactive | inactive | –
Cc1cccc(-c2ccc([C@@H]3[C@@H](CO)N4CCCCN(S(=O)(=O)c5ccccc5C)C[C@@H]34)cc2)c1 | inactive | inactive | inactive | –
CC(C)N1C(=O)C2(OCCCO2)c2cc(Br)ccc21 | inactive | inactive | inactive | –
S=C(NCCc1cccc(Cl)c1)NC1CCCCC1 | inactive | inactive | inactive | –
C[C@@H]1CN([C@@H](C)CO)S(=O)(=O)c2ccc(C3=CCCC3)cc2O[C@@H]1CN(C)Cc1ccccc1F | inactive | inactive | inactive | –
C[C@H](CO)N1C[C@H](C)[C@H](CN(C)Cc2ccccc2F)Oc2cc(C3=CCCC3)ccc2S1(=O)=O | inactive | – | inactive | –
Cc1ccc(C(=O)Nc2ccc3ncccc3c2)cc1 | inactive | inactive | – | inactive
CCc1ccccc1NC(=O)C1NC(=O)CC1c1ccccc1 (stereo not given) | inactive | inactive | inactive | –
O=C(Nc1ccc(N2CCOCC2)cc1N1CCOCC1)c1cccc([N+](=O)[O-])c1 | inactive | inactive | inactive | –
Cc1cccc(C)c1NC(=S)NN(Cc1ccccc1)c1ccccc1 | inactive | inactive | inactive | –
CCN(CC)CC(=O)N(CC(=O)Nc1c(C)cc(C)cc1C)C1CCCCC1 | inactive | inactive | inactive | –
CCNC(=O)CN(c1ccc(C)cc1)S(=O)(=O)c1ccc(SC)cc1 | inactive | inactive | inactive | –
O=C(C[C@H]1CC[C@@H]2[C@H](COC[C@H](O)CN2CC2CCOCC2)O1)NCc1ccc(Cl)cc1 | inactive | inactive | inactive | –
O=C(c1ccco1)N1N=C(c2cccs2)CC1c1ccco1 (stereo not given) | inactive | inactive | inactive | –
C[C@H](NC(=O)C[C@@H]1C=C[C@H](NC(=O)CN2CCOCC2)[C@H](CO)O1)c1ccccc1 | inactive | inactive | inactive | –
Cc1ccccc1N(CC(=O)NCCSC1CCCCC1)S(=O)(=O)c1ccccc1 | inactive | inactive | inactive | –
CC(=O)N[C@H]1CC[C@@H](CCNC(=O)C2CCC2)O[C@H]1CO | inactive | inactive | inactive | –
Cc1ccc(S(=O)(=O)N2CC[C@@H]3[C@H](CO)Nc4ccc(-c5ccccc5F)cc4[C@@H]32)cc1 | inactive | inactive | inactive | –

Structure (SMILES) | outcome [1] | outcome [2] | outcome [3] | outcome [4]
Cc1cc(C)c(NC(=O)C2CCCN2CCC(C)C)c(C)c1 (stereo not given) | – | inactive | – | –
Cc1c(C(=O)NC(=S)Nc2ccccc2N2CCCC2)cccc1[N+](=O)[O-] | – | inactive | inactive | –
CCN1C(=S)N[C@@H](c2ccccc2)C(C(=O)OC)=C1C | – | inactive | inactive | –
COC(=O)C1=C(C)N(Cc2ccc(F)cc2)C(=S)NC1c1ccc(Cl)cc1 (stereo not given) | – | inactive | – | –
COC(=O)C1=C(C)N(CC(C)C)C(=S)NC1c1ccc(-c2ccccc2)cc1 (stereo not given) | – | inactive | – | –
COc1ccc(C(=O)NC(=S)Nc2ccccc2N2CCOCC2)cc1[N+](=O)[O-] | – | inactive | – | –
COC(=O)C1=C(C)N(Cc2ccc(Br)cc2)C(=S)NC1c1ccc(OC)cc1 (stereo not given) | – | inactive | inactive | –
CCCCN1C(=S)NC[C@@H]1Cc1ccccc1 | – | inactive | inactive | –
NC(=S)N/N=C/c1ccc(-c2cc(Cl)ccc2Cl)o1 | – | inactive | – | –
CCCOc1ccc(CNC(=S)NCc2ccc(OC(C)C)cc2)cc1 | – | inactive | inactive | –
COC(=O)C1=C(C)N(Cc2ccc(F)cc2)C(=S)NC1c1ccc(F)cc1 (stereo not given) | – | inactive | – | –
COc1cc(OC)c(N(C)C(=O)c2cn(C)c(=O)c3cc(OC)c(OC)cc23)cc1Cl | – | inactive | inactive | –
O=C(NC(=S)Nc1ccc(Br)cc1)C1CCC1 | – | inactive | inactive | –
COc1ccc(N2CCN(C(=O)Cc3cccs3)CC2)cc1 | – | inactive | inactive | –
Cc1c(Cl)cccc1NC(=S)NCCc1ccc(Cl)cc1 | – | inactive | inactive | –
COC(=O)C1=C(C)N(Cc2ccc(Cl)cc2)C(=S)NC1c1ccc(F)cc1 (stereo not given) | – | inactive | inactive | –
COC(=O)C1=C(C)N(Cc2ccccc2)C(=S)N[C@H]1c1cccc(C(F)(F)F)c1 | – | inactive | – | –
COC(=O)C1=C(C)N(Cc2ccc(Br)cc2)C(=S)NC1c1ccccc1 (stereo not given) | – | inactive | inactive | –
CC(C)c1ccccc1NC(=S)NN(Cc1ccccc1)c1ccccc1 | – | inactive | – | –
COC(=O)C1=C(C)N(C)C(=S)NC1c1ccccc1 (stereo not given) | – | inactive | inactive | –
COC(=O)C1=C(C)N(Cc2ccc(Cl)cc2)C(=S)NC1c1cccc(Cl)c1 (stereo not given) | – | inactive | – | –
C[C@H](CO)N1C[C@H](C)[C@@H](CN(C)S(=O)(=O)c2cn(C)cn2)Oc2c(NC(=O)Nc3ccccc3)cccc2C1=O | – | inactive | inactive | –
Fc1ccccc1NC(=S)NN(Cc1ccccc1)c1ccccc1 | – | inactive | inactive | –
O=C(NC(=S)Nc1ccccc1N1CCOCC1)c1cccc([N+](=O)[O-])c1 | – | inactive | inactive | –

Structure (SMILES) | outcome [1] | outcome [2] | outcome [3] | outcome [4]
COC(=O)C1=C(C)N(Cc2ccccc2)C(=S)NC1c1cccc(Br)c1 (stereo not given) | – | inactive | inactive | –
COc1ccccc1C#Cc1ccc2c(c1)O[C@H](CN(C)C(C)=O)[C@H](C)CN([C@@H](C)CO)S2(=O)=O | – | inactive | inactive | –
COC(=O)C1=C(C)N(Cc2ccc(Cl)cc2)C(=S)NC1c1ccccc1 (stereo not given) | – | inactive | inactive | –
Cc1cccc2sc(N3CCN(C(=O)c4cccs4)CC3)nc12 | – | inactive | inactive | –
C[C@@H]1CN([C@H](C)CO)S(=O)(=O)c2ccc(C#Cc3ccccn3)cc2O[C@H]1CN(C)Cc1ccccc1 | – | inactive | inactive | –
O=C(CN(c1ccc(F)cc1)S(=O)(=O)c1ccccc1)N1CCOCC1 | – | inactive | inactive | –
Cc1ccc2nc(C)c3c(c2c1)OC(C(C)(Cl)Br)C3 (stereo not given) | – | inactive | – | –
COC(=O)C1=C(C)N(CC(C)C)C(=S)NC1c1ccc(Cl)cc1 (stereo not given) | – | inactive | inactive | –
O=C(NC(=S)Nc1cc(Cl)ccc1N1CCOCC1)c1ccccc1[N+](=O)[O-] | – | inactive | inactive | –
COc1ccccc1NC(=S)NCc1ccc(Cl)cc1 | – | inactive | inactive | –
C[C@H](CO)N1C[C@H](C)[C@@H](CN(C)Cc2ccc(Oc3ccccc3)cc2)Oc2ccc(NS(=O)(=O)c3cn(C)cn3)cc2CC1=O | – | inactive | inactive | –
COC(=O)C1=C(C)N(CC(C)C)C(=S)NC1c1ccc(F)cc1 (stereo not given) | – | inactive | inactive | –
Cc1cc(C)c(NC(=O)C2CCCN2C(=O)NC2CCCCC2)c(C)c1 (stereo not given) | – | inactive | inactive | –
COC(=O)C1=C(C)N(Cc2ccc(Cl)cc2)C(=S)NC1c1cccc(F)c1 (stereo not given) | – | inactive | inactive | –
CCc1ccc(C(C)NC(=S)NCc2ccc(F)cc2)cc1 (stereo not given) | – | inactive | inactive | –
Cc1ccc(OCCn2c(=S)[nH]c3ccccc32)c(C(C)C)c1 | – | inactive | – | –
COc1cc2c(C(=O)N(C)c3cc(Cl)ccc3OC)cn(C)c(=O)c2cc1OC | – | inactive | inactive | –
O=C(N[C@@H]1CC[C@@H](CCn2cc(-c3ccccc3)nn2)O[C@H]1CO)c1cnccn1 | – | inactive | inactive | –
O=C(CSc1ncnc2c1cnn2-c1cccc(Cl)c1)NCC1CCCO1 (stereo not given) | – | inactive | inactive | –
S=C(Nc1ccccc1Oc1ccccc1)Nc1cccc(Cl)c1Cl | – | inactive | inactive | –
COc1ccc(CNC(=S)NCc2ccc(OC)cc2)cc1 | – | inactive | inactive | –
C[C@H]1CCCCO[C@@H](CN(C)Cc2ccncc2)[C@@H](C)CN([C@@H](C)CO)C(=O)c2cc(NC(=O)Nc3ccccc3)ccc2O1 | – | inactive | inactive | –

Reference: PubChem BioAssay
